DT40 TDP1 no CPT = qHTS for Inhibitors of human tyrosyl-DNA phosphodiesterase 1 (TDP1): qHTS in cells in absence of CPT. DT40 Tdp1-/- hTDP1 cells, no CPT, ATP luminescence, 48 h. Potency, µM (top dose mostly 46.2 µM), for inactives: at the top dose activity change, negative = growth inhibition, hits mostly inhibitors. AID 686978, 2013. actives 15% (n = 420,000); note: potency is the fitted concentration of half-maximal effect; nearly all actives have a fitted effect of over 55% in size
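Compound effects on proliferation are scored in DT40 Tdp1-/-;hTDP1 cells in the absence of CPT. ATP levels (CellTiter-Glo luminescence) are recorded after a ≥48 hr, 37 °C incubation.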
TDP1 cell CPT = qHTS for Inhibitors of human tyrosyl-DNA phosphodiesterase 1 (TDP1): qHTS in cells in presence of CPT; chicken DT40 Tdp1-/-;hTDP1 cells + 20 nM CPT, ATP luminescence, 48 h; Potency, µM (titrated, usually from 46.2 µM), for the others: at the highest dose activity change, negative = growth inhibition, usual class: inhibitors; actives 12% (n = 420,000); note: potency is the fitted concentration of half-maximal effect; nearly all actives have a fitted effect of over 55% in size
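Chicken DT40 Tdp1-/- cells stably complemented with human TDP1 were seeded at 400 cells/well in medium containing 20 nM camptothecin, exposed to pin-transferred compounds, and grown at 37 °C for at least 48 hr. Viability was read as ATP luminescence.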
IL1B secr inh = qHTS for Inhibitors of Inflammasome Signaling: IL-1-beta AlphaLISA Primary Screen; THP-1 LPS/ATP IL-1B secretion, AlphaLISA, 16 h; hits give low values; activity change, % at 57.5 µM; actives 4.7% (n = 360,000); in the data active = activity change below about -50%; inconclusive = mostly about -30% to -49%
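Secreted IL-1B measured by AlphaLISA bead assay after 16 h compound exposure of THP-1 cells; compounds (final up to 57.5 uM) added 1 h before LPS (250 ng/mL) and ATP (1.25 mM) stimulation; lower signal means less secretion.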
ELG1 DNA repair = qHTS screen for small molecules that inhibit ELG1-dependent DNA repair in human embryonic kidney (HEK293T) cells expressing luciferase-tagged ELG1; HEK293T ELG1-luciferase reporter, luminescence, 16 h; DNA damage induced by 5-fluorouridine; Potency, µM (highest dose often 46.1 µM), inactives show at the highest dose activity change, negative = inhibition, most hits filed as inhibitors; actives 2.3% (n = 330,000); AID 504467, 2011; note: potency is the fitted concentration of half-maximal effect; nearly all actives have a fitted effect of over 55% in size
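Overnight (16 hr) co-exposure of 2,000 cells/well to 5-fluorouridine and compound at 37 °C preceded detection. Luciferase was quantified via ONE-Glo luminescence; loss of signal denotes inhibition.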
TDP1 block = qHTS Assay for Inhibitors of Tyrosyl-DNA Phosphodiesterase (TDP1) | Tyrosyl-DNA phosphodiesterase 1 (Homo sapiens), Q9NUW8 | recombinant TDP1, AlphaScreen DNA substrate cleavage | Potency, µM (doses to about 130 µM), without a hit: top-dose activity change, negative = inhibition, most hits filed as inhibitors | actives 0.28% (n = 350,000); note: potency is the fitted concentration of half-maximal effect; nearly all actives have a fitted effect of over 40% in size
Target sequence (Q9NUW8 whole entry, looked up): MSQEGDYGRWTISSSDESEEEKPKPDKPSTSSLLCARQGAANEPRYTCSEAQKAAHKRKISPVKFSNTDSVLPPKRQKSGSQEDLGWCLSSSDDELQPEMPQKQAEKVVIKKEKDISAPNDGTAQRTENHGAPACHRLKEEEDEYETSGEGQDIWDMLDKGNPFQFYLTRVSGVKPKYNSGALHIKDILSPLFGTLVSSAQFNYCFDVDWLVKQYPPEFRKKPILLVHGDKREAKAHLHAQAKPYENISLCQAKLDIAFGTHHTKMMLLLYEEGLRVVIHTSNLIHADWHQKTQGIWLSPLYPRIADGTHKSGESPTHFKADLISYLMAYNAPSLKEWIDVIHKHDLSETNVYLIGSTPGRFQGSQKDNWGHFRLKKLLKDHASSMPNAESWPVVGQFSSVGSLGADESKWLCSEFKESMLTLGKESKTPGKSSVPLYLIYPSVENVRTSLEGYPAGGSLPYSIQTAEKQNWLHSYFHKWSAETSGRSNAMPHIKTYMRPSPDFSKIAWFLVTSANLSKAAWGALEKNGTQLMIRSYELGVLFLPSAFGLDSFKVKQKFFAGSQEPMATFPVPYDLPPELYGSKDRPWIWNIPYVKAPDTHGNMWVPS
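Tdp1 1 nM final; 15 min RT w/ cpd; substrate 15 nM, 5 min; beads 10 ug/ml, 10 min; AlphaScreen read. Neg ctrl: no enzyme.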
Giardia kill = Small Molecules that selectively kill Giardia lamblia: qHTS; Giardia lamblia trophozoite viability; activity change, % at 7.66 µM, hits read low; actives 0.15% (n = 340,000); in the data active = activity change below about -80%; inconclusive = between about -30% and that limit;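 note: parasites exposed to compound for two days anaerobically before the ATP read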
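Compounds were tested on trophozoites seeded at 100 cells/well and held 48 hrs at 37 deg C anaerobically. An ATP-based luminescent kit measured the remaining live cells.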
Active calls of the source: *; u = inconclusive; x = not tested or not shown; [ ] = dose if it differs, or a comment. Sampled rows, rich in hits. Any-hit rate of the full collection: about 19%. Unless noted, calls come from the whole dose curve; as a rule, active = well fitted curve in the direction sought with a large enough effect; inconclusive = small, poorly fitted or top-dose-only effect, or another doubt; inactive = no such curve, though single readings can be large; an effect the other way counts as inactive or inconclusive. % is set by controls: 0 for no effect and ±100 for the full control effect.

SMILES | DT40 TDP1 no CPT | TDP1 cell CPT | IL1B secr inh | ELG1 DNA repair | TDP1 block | Giardia kill
Cc1noc(C)c1COc1ccccc1C(=O)N(C)Cc1ccc(F)cc1 | u | u | 37 | -9% | 0% | 18
O=C(N/N=C/c1sc(N2CCOCC2)nc1-c1ccccc1)c1cccc(S(=O)(=O)N2CCCC2)c1 | 4.6µM* | 2.6µM* | 56 | 5.2µM* | -3% | 2
COc1cc(OC)cc(C(=O)NC(C(=O)N2CCc3ccccc3C2)C(C)C)c1 (stereo unspecified) | u | 21µM* | 31 | u | -10% | 18
CC(C)CCN1CCN(Cc2ccc(C#CCCO)cc2)CC1CCO (stereo unspecified) | -3% | 9% | 16 | 5% | x | -4
CSc1nc(N)nc(C2CC2)n1 | 2% | 14% | x | u | 6% | 3
COc1ccc(CCNC(=O)c2nn(-c3ccc(C)cc3)c(=O)c3c2c2ccccc2n3C)cc1OC | 2.1µM* | u | x | x | -2% | x
Cc1cc(N2CCOCC2)c2c(N)cc(C)c(C)c2n1 | u | 6% | -2 | u | 1% | 13
O=C(NCc1ccccc1)c1ccc(CS(=O)Cc2cccc(Cl)c2)o1 (stereo unspecified) | u | u | -21 | x | x | x
CCCCCN1CC(=O)N2[C@@H](Cc3c([nH]c4ccccc34)C2(C)C)C1=O | u | u | 35 | 3% | x | 4
CC[C@@H](CO)NCCN[C@@H](CC)CO | 1%[21.1 µM] | 0%[21.1 µM] | x | x | x | x
O=C1C2C3c4ccccc4C(c4ccccc43)C2C(=O)N1c1ccncc1 (stereo unspecified) | 16µM* | 21µM* | 28 | -11% | 4% | 6
CCc1ccc(NC(=O)CSc2c(C)cnc3c2c(=O)n(C)c(=O)n3C)cc1 | 23µM* | 23µM* | x | x | 8% | x
O=C(Nc1ccc(F)cc1)NC1CCN(Cc2c(F)cccc2Cl)CC1 | u | -25% | x | u | 4% | -5
COC(=O)c1ccccc1NC(=O)c1ccc(-c2nc(COc3ccccc3)c(C)o2)cc1 | 1% | -2% | x | x | 3% | x
CCCC(c1nnnn1Cc1ccc(OC)cc1)N1CCN(c2ccccc2)CC1 (stereo unspecified) | 23µM* | u | 4 | -8% | 7% | -12
CCc1ccc2c(c1)c(=O)c(S(=O)(=O)c1ccccc1)cn2CC(=O)Nc1ccc(OC)cc1 | 0% | -11% | x | x | 6% | x
O=C(CSc1nc2c(oc3ccccc32)c(=O)[nH]1)Nc1cccc(Cl)c1 | -29% | u | x | x | -6% | x
CCOC(=O)c1ccc(-n2c(=O)[nH]c3ccccc3c2=O)cc1 | -14% | -14% | -60* | u | 3% | -4
CC(C)(C)c1cc(C(=O)NNc2cc(C(F)(F)F)ccc2Cl)n(Cc2ccccc2)n1 | 21µM* | u | -80* | u | 1% | 11
COc1ccc(C=C2CS(=O)(=O)CC(=Cc3ccc(OC)cc3)C2=O)cc1 | 1.3µM* | 1.8µM* | -107* | x | x | x
CC(C)COC(=O)N1CCCCC1c1cc(C(=O)NCc2ccc(F)cc2)no1 (stereo unspecified) | 21µM* | u | -12 | x | x | x
Cc1cc(NC(=O)c2ccc(C)c(C)c2)no1 | -18% | 0% | 2 | u | x | -14
Cc1ccc(N2CCN(C(=O)c3cc(C(=O)c4ccccc4C)c[nH]3)CC2)c(C)c1 | 23µM* | u | u | u | 5% | 4
Cc1ccc(C(C)C)c(OCC(=O)Nc2ccc3c(c2)nc(CN2CCCC2)n3C)c1 | 15µM* | u | -50* | 13µM* | 6% | u
COc1ccccc1C(=O)NCC(c1cccnc1)N1CCc2ccccc2C1 (stereo unspecified) | 21µM* | 23µM* | x | x | -1% | x
SMILES | DT40 TDP1 no CPT | TDP1 cell CPT | IL1B secr inh | ELG1 DNA repair | TDP1 block | Giardia kill
C[C@H](NS(=O)(=O)OCC(Cl)(Cl)Cl)C1CC1c1ccccc1 (stereo partly specified) | -23% | -20% | 1 | -14% | x | 2
O=C(NCc1ccccc1F)C1CCN(Cc2cc3ccccc3n2Cc2cccc(Cl)c2)CC1 | 23µM* | u | x | x | 2% | x
CN(C)c1ccc(N=Nc2ccccc2C(=O)O)cc1 | -25% | u | x | x | x | x
COC(=O)/C=C1\SC(=NC(=O)c2cccc(Cl)c2)NC1=O | u | 21µM* | -10 | 0% | 3% | 7
COc1ccc(N(CC(=O)Nc2ccc(C)cc2C)S(=O)(=O)c2c(C)n[nH]c2C)cc1 | 18µM* | -11% | -1 | 3% | 1% | 9
COc1ccc(-c2nnc(NC(=O)Cc3ccccc3)s2)c(OC)c1 | -29% | -19% | 15 | 18% | 3% | 11
COC(C)(C)[C@H](O)COc1c2ccoc2cc2oc(=O)ccc12 | -9% | 17% | 11 | 12% | -1% | -8
CCN(CC)S(=O)(=O)c1ccc(C(=O)Nc2ccc(Cc3ccncc3)cc2)cc1 | 15µM* | 16µM* | -83* | u | -4% | -2
CCn1c2ccc(F)cc2c2nnc(NN)nc21 | 16µM* | u | 16 | -19% | 0% | -3
Cc1nc(Sc2nnnn2C2CC2)c2c(-c3ccccc3)csc2n1 | 11µM* | u | x | x | x | x
Cc1cccc(N(Cc2cc3ccccc3[nH]c2=O)C(=O)c2ccco2)c1C | -84% | 26µM* | -6 | 9% | 7% | 2
COC(=O)c1ccccc1NC(=O)C1CCCN(S(=O)(=O)c2ccc(OC)cc2)C1 (stereo unspecified) | 12µM* | 18µM* | 9 | u | 3% | -3
COc1ccc2c(c1)c(CC(=O)OC(C)C(=O)N(C)C)c(C)n2C(=O)c1ccc(Cl)cc1 (stereo unspecified) | 15µM* | 21µM* | 8 | -15% | x | 6
Cc1cc(O)c(C(C)C)cc1N=Nc1ccccc1C(=O)O | u | -11% | 19 | u | 7% | -2
O=C(Nc1ccc(Br)c2cccnc12)c1cccc2ccccc12 | -18% | -14% | x | x | -1% | x
CCc1ccc(C(=O)CN2C(=O)NC3(CCCCCC3)C2=O)cc1 | 23µM* | u | -27 | u | -2% | 13
